Bioassay records as filed in PubChem BioAssay.
Nrf2 activator = qHTS of Nrf2 Activators; 410,000 compounds, 0.31% hits; AREc32 ARE-luciferase reporter (MCF7-derived line), luminescence, 24 h; Potency, µM (highest dose often 46.1 µM), inactives show top-dose activation, hits mostly activators; AID 624171, 2012; also: % of control where 0% means no effect; nearly all actives have a fitted effect of over 65% in size
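Each well held 1000 AREc32 cells, which were incubated with compound for 24 hr at 37 deg C after overnight attachment, and ARE reporter activity was quantified by firefly luciferase luminescence.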
A549 tox = Nrf2 qHTS screen for inhibitors: counterscreen for cytotoxicity | A549 ARE-Fluc cells, CellTiter-Fluor viability, 18-24 h | Potency, µM (doses to about 46 µM), for inactives: at the top dose activity change, negative = cytotoxicity, hits mostly inhibitors | 390,000 compounds, 0.16% hits; also: % is scaled to controls: 0 for no effect and ±100 for the full control effect
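Cytotoxicity counterscreen: CellTiter-Fluor fluorescence was measured in A549 ARE_Fluc cells after 18-24 h of compound exposure in a concentration series. The subsequent BugLite luminescent read reports ARE-luciferase activity.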
HepG2 tox = qHTS for Inhibitors of TGF-b: Cytotox Counterscreen; HepG2 CAGA-GFP viability, ATP luminescence, 18 h; Potency, µM (highest dose often 46.1 µM), without a hit: top-dose activity change, negative = cytotoxicity, actives largely listed as cytotoxic; 410,000 compounds, 0.76% hits
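CellTiter-Glo luminescence gave cytotoxicity after 18 hours at 37 degrees C. The cells were HepG2 CAGA-GFP in 1% FBS DMEM, stimulated with 500 pg/mL TGF-beta after compound addition. %Activity was normalised to no-cell wells (complete cell-killing) and DMSO (no toxicity), and curves were fitted and classified.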
Nrf2 inh = Nrf2 qHTS screen for inhibitors; 360,000 compounds, 2.1% hits; A549 ARE-Fluc reporter, luciferase luminescence, 18-24 h; Potency, µM (doses to about 46 µM), without a hit: top-dose activity change, negative = inhibition, usual class: inhibitors; also: % is scaled to controls: 0 for no effect and ±100 for the full control effect; nearly all actives have a fitted effect of over 60% in size
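Quantitative HTS in A549 cells stably bearing an antioxidant response element-firefly luciferase construct. Inhibition of Nrf2-driven transcription was scored by luminescence after 18-24 h of compound exposure at 37 °C.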
TGFb SMAD3 inh = qHTS for Inhibitors of TGF-b; HepG2 CAGA-GFP TGF-b/SMAD3 reporter, GFP fluorescence, 18 h; TGF-beta stimulated, 500 pg/mL final; Potency, µM (top dose mostly 46.1 µM), without a hit: at the top dose activity, negative = inhibition, usual class: inhibitors; 410,000 compounds, 1.2% hits; AID 588855, 2011; also: % is scaled to controls: 0 for no effect and ±100 for the full control effect; nearly all actives have a fitted effect of over 65% in size
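HEPG2 CAGA-GFP reporter cells (1000/well, DMEM with 1% FBS) received compounds, then recombinant TGF-beta at 500 pg/mL final for 18 hours at 37 degrees C. Per-cell GFP summed per well was normalised to unstimulated and stimulated DMSO controls before curve fitting.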
* marks the source's active call; other numbers are inactive results; ? = inconclusive; / = not tested or not shown; ! = a repeat was not active; [ ] = another dose, or the depositor's remark. This is a sample that favours compounds with a hit; in the whole collection about 3.6% have one here. Calls follow the shape of the dose curve; as a rule, active = well fitted curve in the direction sought with a large enough effect; inconclusive = small, poorly fitted or top-dose-only effect, or another doubt; inactive = no such curve, though single readings can be large; an effect the other way counts as inactive or inconclusive. Potency is read from the fitted curve at half-maximal effect.

SMILES | Nrf2 activator | A549 tox | HepG2 tox | Nrf2 inh | TGFb SMAD3 inh
CCc1nnc(NC(=O)c2nc(S(=O)(=O)Cc3ccc(C)cc3)ncc2Cl)s1 | 2.3% | ? | -182.8% | 20.6µM*! | ?
COc1ccc(C(=O)c2sc3nc4c(c(C(F)(F)F)c3c2N)CN(C(C)=O)CC4)cc1OC | 4.4% | -19.4% | -23.4% | ? | 18.5%
COc1cccc(-c2nc(-c3ccc(NC(=O)Cc4ccccc4OC)cc3)no2)c1 | 2.6% | 4.3% | -28.9% | ? | 1.5%
CCC1C/C(=C\c2cccnc2)C(=O)/C(=C/c2cccnc2)C1 (centres undefined) | 0.0%[9.22 µM] | -15.2% | 10µM* | ? | 3.98µM*
CCCCNc1nc(Oc2ccc(=O)n(C)n2)nc(N(C)C)n1 | 8.3% | 0.0% | 3.0% | -3.2% | 18.5%
O=C(COC(=O)CCc1ccccc1)Nc1cc(S(=O)(=O)N2CCOCC2)ccc1N1CCCC1 | -0.3% | -1.4% | 1.3% | -6.2% | 6.9%
C/C(=N\NC(=O)c1ccc(F)cc1)c1ccccn1 | 0.5% | ? | -44.1% | ? | 1.12µM*
Cc1cc(Cl)ccc1OCCCC(=O)N/N=C/c1cccc([N+](=O)[O-])c1 | 0.6% | 4.8% | 4.9% | -29.7% | -6.3%
N/C(=N\OC(=O)c1cccs1)c1cccc(Br)c1 | 11.2µM* | -0.6% | 12.1% | ? | 14.4%
CCC/C=C1/CCCOC(C(=O)NCc2ccc(C)o2)(C(F)(F)F)C1 (centres undefined) | ? | 6.1% | -19.1% | 9.4% | ?
CC1CCCCN1c1ncnc2ccccc12 (centres undefined) | 2.9% | 10.1% | -13.9% | ? | -28.7%
Clc1ccc(/C=N/Nc2nnc(Cl)c3ccccc23)cc1 | 1.26µM* | -8.4% | -35.0% | -14.2% | -22.8%
O=c1c(-c2ccc(O)cc2)coc2c(C3O[C@H](CO)[C@@H](O)[C@H](O)[C@H]3O)c(O)ccc12 (some centres undefined) | 0.2% | -2.4% | -2.3% | -23.0% | 12.5%
Cc1cccc(C)c1OCCn1c(C2CC(=O)N(c3cccc(Cl)c3)C2)nc2ccccc21 (centres undefined) | -0.8% | ? | 15.6% | 20.6µM* | -5.9%
COCc1c(C(=O)OCC(=O)c2c(N)n(CC(C)C)c(=O)n(C)c2=O)oc2ccccc12 | -0.5% | -4.2% | -18.0% | 20.6µM* | ?
CCCCCCc1nc2ccccc2c(=O)n1NC(=O)c1c(O)c2c(n(CC(C)C)c1=O)CCCC2 | 0.2% | ? | -2.0% | 20.6µM* | -28.5%
CCC(C)[C@@H](NC(=O)OC(C)(C)C)c1nnc(S(=O)(=O)Cc2cccc(C)c2)o1 (some centres undefined) | -3.3% | -8.5% | -101.2% | / | 8.91µM*
CCOc1ccc(NC(=O)Cn2sc3nc(C)cc(C)c3c2=O)cc1 | -0.4% | 0.6% | -53.6% | 2.0% | 11.2µM*
CC(=O)NC1=CC(=O)c2nonc2C1=O | / | 7.31µM* | -96.3% | 2.91µM* | ?
CN(CC(=O)Nc1ccc(F)c(Cl)c1)S(=O)(=O)c1cccc2nsnc12 | -0.5% | -14.4% | -2.6% | 25.9µM* | -5.3%
C(=N\n1cnnc1)/c1ccc(OCc2ccccc2)cc1 | 2.2% | -2.1% | -20.0% | / | 22.1%
CC1CCCN(c2ncnc3c2cnn3-c2ccccc2)C1 (centres undefined) | -1.8% | 6.6% | -28.5% | ? | 14.9%
CC(C)CC(=O)NC(Nc1ccccc1F)C(Cl)(Cl)Cl (centres undefined) | -0.8% | 5.8% | -24.0% | -5.9% | 3.5%
CCN1/C(=C/c2ccc3cc(C)ccc3[n+]2CC)Sc2ccc3sccc3c21 | -1.3% | ? | -15.8% | 6.51µM* | -18.0%
O=C(O)CC(CN1C(=O)c2ccccc2C1=O)c1ccccc1 (centres undefined) | -0.5% | -7.4% | 10.2% | -5.9% | 2.9%
SMILES | Nrf2 activator | A549 tox | HepG2 tox | Nrf2 inh | TGFb SMAD3 inh
N#C/C(=C(/O)COC(=O)c1ccc2c(c1)OCCO2)c1nc2ccccc2[nH]1 | 0.2% | -15.0% | 15.8µM* | -27.5% | -6.2%
Cc1ccc2cccc(OCc3nnc(SCC(=O)O)n3C)c2n1 | 0.4% | 5.5% | 3.4% | 2.8% | 3.3%
CC(C)c1ccc(NC(=O)N2CCOCC2)cc1 | 3.7% | 1.7% | -4.5% | 22.3% | -10.2%
O=C(NNC(=O)C12CC3CC(CC(C3)C1)C2)c1cccc([N+](=O)[O-])c1 | 10µM* | -5.2% | -34.3% | -8.8% | -20.1%
O=c1[nH]c(=O)n([C@H]2C[C@@H](O)[C@@H](CO)O2)cc1F | / | / | -36.6% | / | ?
CCN(CC)C(=O)[C@H]1C[C@H](CC(=O)NCC23CC4CC(CC(C4)C2)C3)C(=O)N2CCc3c([nH]c4ccc(Cl)cc34)[C@]12C | 0.1% | -22.6% | -92.3% | 23.1µM* | 12.6µM*
COC(=O)c1c(NC(=O)c2ccccc2)sc(C(N)=O)c1C | 1µM* | -5.7% | 12.0% | ? | 14.8%
CN(C)c1ccc(Nc2nc(N)c3ccccc3n2)cc1 | -2.8% | 7.3% | 12.6µM* | ? | -1.9%
CC(=O)c1cccc(NC(=O)c2cccc(S(=O)(=O)N(C)C)c2)c1 | 3.2% | -5.3% | 7.1% | 13.3% | 8.4%
O=C(COCC(=O)Nc1cccc(C(F)(F)F)c1)Nc1cccc(C(F)(F)F)c1 | -0.8% | ? | 22.4µM* | ? | -19.8%
Fc1cccc(Cl)c1/C=N/Nc1ccccn1 | ? | 7.4% | -0.9% | ? | 2.1%
COc1ccc(NC(=O)Nc2nc(C(N)Cc3ccc(C(F)(F)F)cc3)cs2)cc1 (centres undefined) | -4.1% | / | 10µM* | / | 11.2µM*
Cn1c(=O)c2c(nc(N/N=C/c3cccs3)n2C)n(C)c1=O | 5.2% | 1.2% | 2.9% | -7.6% | -1.9%
NC(Cc1ccc(C(F)(F)F)cc1)c1csc(Nc2ccc(C(=O)c3ccccc3)cc2)n1 (centres undefined) | -6.5% | / | 22.4µM* | / | ?
CC(=O)NC(c1cccc([N+](=O)[O-])c1)c1ccc2cccnc2c1O (centres undefined) | 2.3% | -4.6% | -20.2% | ? | ?
O=C(CC(=O)c1ccncc1)c1ccccc1 | ? | -1.9% | -7.0% | -9.0% | ?
Cc1cc(NC(=O)c2cccc(S(=O)(=O)N(C)C)c2)n(-c2ccccn2)n1 | 0.1% | -12.0% | 3.0% | 25.9µM* | 13.4%
CN1CCC(NCCC(c2ccc(F)cc2)c2ccc(Cl)cc2)CC1 (centres undefined) | -1.8% | -12.8% | 15.8µM* | -1.7% | ?
O=c1[nH]c(N/N=C\c2ccc3c(c2)OCO3)nc2ccccc12 | 0.3% | 0.6% | -20.7% | ? | 0.0%
Nc1ncc([N+](=O)[O-])c(N2CCCCCC2)n1 | -1.2% | 0.4% | 7.08µM* | ? | -12.2%
COc1ccc(C[C@H]2CN3C(=NC[C@@H]3Cc3ccc(O)cc3)N2C[C@H](C)NC(=O)CCC2CCCCC2)cc1 | -2.3% | -12.6% | -14.7% | 10.5% | ?
